Test results published in ChEMBL document CHEMBL3988442, “University of Dundee, Small-Polar-MMV Screening Library” (2021).
The campaign covered roughly 48,000 compounds. About 13,000 (27%) showed an effect of 50% or more. The list shows a part of the results.

Tested on: Wolbachia pipientis
Experiment: Anti-Wolbachia Cell-Based Screen
Type: functional
Set-up: scale not given: in the data most compounds retested in dose-response had high values
Conditions: 5 µM

Row | Structure (SMILES) | Percent Effect
1 | Cc1cnn(CCNCc2csc(-c3ccc(F)cc3)n2)c1 | 0.7899%
2 | COCCN1C[C@@H]2CN(c3cc(OC)ncn3)CCC[C@]2(C(=O)O)C1.O=C(O)C(F)(F)F | -26.02%
3 | O=C(O)C(F)(F)F.O=C1N(CC2CC2)CCC12CCCN(c1ncc(F)cn1)C2 (configuration not stated) | 107.4%
4 | Cc1n[nH]c(C2CN(C(=O)c3ccon3)CCO2)n1 (configuration not stated) | -8.521%
5 | COc1ccc(CC(=O)N2CC[C@@H]3CN(C)S(=O)(=O)[C@@H]3CC2)cc1 | 96.9%
6 | CC(NC(=O)Nc1nncs1)C(=O)NC1CCCC1 (configuration not stated) | 12.84%
7 | O=C(OCc1cccc(F)c1)c1cccc(C(=O)N2CCCC2)n1 | -9.061%
8 | COc1ccccc1CNC(=O)N1CCCC(c2nncn2C)C1 (configuration not stated) | -1.227%
9 | N#Cc1ccccc1C(=O)N1CCC2(CC(=O)NC2=O)C1 (configuration not stated) | -23.72%
10 | Cc1ccc(C(=O)N2CCOc3nc(C)ccc32)c(F)c1 | -2.508%
11 | CC(C)=CCN1CCNC(=O)C1CC(=O)N1CCc2sccc2C1 (configuration not stated) | 13%
12 | CC(C)Nc1nc(N2CCCC2)nc2c1CN(S(C)(=O)=O)CC2 | 105.6%
13 | NC(=O)C1CCN(C(=O)CCCc2ccc(Cl)c(Cl)c2)CC1 | -6.164%
14 | COc1c(C2CCCN2CC(=O)NCc2ccccn2)c(C)nn1C (configuration not stated) | 101.4%
15 | O=C(CCc1nccs1)N1CCN(c2cccnn2)CC1 | 5.775%
16 | Cc1cc(C)n(-c2ccc(C(=O)NCC(CO)Cc3cccs3)cc2)n1 (configuration not stated) | 87.25%
17 | CN(C)CCn1c([C@@H]2CCCO2)cc2cccnc21.Cl | 90.46%
18 | CSc1ccc(NC(=O)NCC(O)C(C)C)cc1F (configuration not stated) | -14.41%
19 | CN(C)Cc1cnc(C2CCN(C(=O)c3cccc(Cl)c3)C2)[nH]1 (configuration not stated) | 128.9%
20 | Cc1ccccc1N1CCCN(C(=O)CN2C(=O)OC[C@@H]2C(C)C)CC1 | 17.78%
21 | Cc1nc(O)cc(CCNC(=O)CN2CCCCCC2)n1 | -0.8715%
22 | CC(=O)N(CCc1ccccc1)CC(=O)NC1(C#N)CC1 | -30.59%
23 | CCCn1cc(C(=O)N(C)Cc2nc(-c3ccccn3)no2)c(C)n1 | 4.948%
24 | COc1cccc(CNC(=O)CCC2=Nc3ccccc3S(=O)(=O)N2)c1 | 114.6%
25 | CCCc1nnc(NC2CCN(CCO)CC2)o1 | -14.34%
26 | COc1cc(CC(O)CC#N)c(OC)c2c1OCO2 (configuration not stated) | -11.73%

Row | Structure (SMILES) | Percent Effect
27 | Oc1cc(CN2CCC(O)(Cn3ccnc3)CC2)nc2ccc(F)cc12 | -18%
28 | CC(C)COC(C)C(=O)NCc1ccc(-n2cncn2)nc1 (configuration not stated) | -8.308%
29 | O=C(NCCO)Nc1c(F)cccc1Oc1ccccc1 | 2.837%
30 | OCCN1CCN(CC2(O)CCCCC2)CC1 | -8.643%
31 | CCOCc1nnc(NCc2cccnc2)o1 | -1.439%
32 | CN(Cc1ccsc1)Cc1nc(-c2ccncc2)no1 | -1.44%
33 | CC(C)C(=O)N1CCC[C@]2(C(=O)N(C)C)CN(c3ccccn3)C[C@@H]2C1.O=C(O)C(F)(F)F | 109.6%
34 | Cn1cccc1C(=O)N1CCC2(CCN2c2ncccn2)C1.O=C(O)C(F)(F)F (configuration not stated) | 93.48%
35 | Cc1cc(C(F)(F)F)nc(CCNC(C)Cn2cncn2)n1 (configuration not stated) | 108.9%
36 | CCN(CC)C(=O)CN(C)C1CCc2ccccc21 (configuration not stated) | -5.842%
37 | O=C(O)C(F)(F)F.O=C(c1ccccc1)N1CCO[C@@H]2CN(c3cnccn3)C[C@@H]2C1 | -2.123%
38 | Cc1ccccc1CC(C)(C)NC(=O)c1cccc(OCC(N)=O)c1 | -9.051%
39 | Cn1nc(C#N)c2c1CN(C(=O)c1ccnnc1)CCC2 | -0.2276%
40 | CNC(=O)CN1CCOC(c2cccc(N)n2)C1 (configuration not stated) | 126.4%
41 | Cc1ccc(Oc2ncccc2C(=O)N(C)CCCN(C)C)cc1 | 116.5%
42 | CN(CCN1CCOCC1)C(=O)CCc1ccc(C(F)(F)F)cc1 | -5.006%
43 | COc1ccccc1C(=O)N1CCC(Oc2ccc(C#N)cn2)CC1 | -9.351%
44 | COCCNC(=O)c1nc(-c2cn(C)cn2)n2ccccc12 | 37.4%
45 | CC(C)c1cc(NC2CCCN(C(=O)c3cccs3)C2)ncn1 (configuration not stated) | -8.38%
46 | CCN1CCN2CCCN(S(=O)(=O)c3ccc(S(C)(=O)=O)cc3)C2C1=O (configuration not stated) | 10.86%
47 | CCn1ccnc1C1CCN(C(=O)C(O)c2ccc(OC)cc2)CC1 (configuration not stated) | 13.84%
48 | CS(=O)(=O)N1CCc2ccc(C(=O)N3CCn4ncnc4C3)cc21 | 111.8%
49 | COc1ccc(C(C)Nc2ncc(C(N)=O)cc2Cl)cc1F (configuration not stated) | -11.64%
50 | CSCC(CCO)NC(=O)Nc1cc(Br)ccc1C (configuration not stated) | 9.066%
51 | CC(NC(=O)NCCOc1ccc(Cl)cc1)c1nncn1C (configuration not stated) | 7.354%
52 | COCC1N(S(=O)(=O)c2cn(C)cn2)[C@H]2CC[C@]1(O)CC2 (some centres not stated) | 116.2%

Row | Structure (SMILES) | Percent Effect
53 | CCc1ncc2c(n1)CN(CC(=O)NC1CCCCNC1=O)CC2 (configuration not stated) | -10.76%
54 | COc1ccc(C(C)NCCC(N)=O)cc1F (configuration not stated) | 53.8%
55 | CC(C)N(C)Cc1nnc2n1CCN(Cc1ccncc1)CC2.O=C(O)C(F)(F)F.O=C(O)C(F)(F)F.O=C(O)C(F)(F)F | -8.532%
56 | Cc1cc(C2CCCN(C(=O)COc3ccc(F)cc3)C2)n[nH]1 (configuration not stated) | -12.08%
57 | COc1ccc(-c2cccc(-c3ccn(CCCN(C)C)n3)c2)nn1 | -20.49%
58 | Cc1ncc(-c2ccccn2)c(CCNC(=O)CCC2CCCO2)n1 (configuration not stated) | 93.7%
59 | Cc1cnn(CC2CCCN2CC(=O)N(C)Cc2ccco2)c1 (configuration not stated) | -7.327%
60 | CCn1c(CN2CCCC2)nnc1C1CCN(Cc2ccccn2)CC1 | -10.72%
61 | CCc1ccc2c(c1)C(CCNC(=O)c1sccc1C)C(=O)N2 (configuration not stated) | -0.3397%
62 | CS(=O)(=O)N1CCC2(CC1)CN(CCn1cccn1)C(=O)CO2 | -11.65%
63 | N#Cc1nccnc1NC1CCN(c2c(F)cccc2F)C1 (configuration not stated) | 7.205%
64 | c1cnc(Nc2cncc(C3CCCN(c4cnccn4)C3)n2)nc1 (configuration not stated) | 136.5%
65 | CC(=O)N1CCCC(c2nc(-c3ccccc3)c[nH]2)C1 (configuration not stated) | -5.299%
66 | CCC[C@H]1CN(S(=O)(=O)c2ccc(-c3c(C)noc3C)s2)C[C@@H]1N | -6.038%
67 | Cc1cccc(OCCNC(=O)C(C)S(=O)(=O)c2ccccn2)c1 (configuration not stated) | 5.338%
68 | CCn1cnnc1CNc1nc(C)nc2scc(CC(C)C)c12 | 122.4%
69 | CC1CCN(S(=O)(=O)c2cccn(CC(=O)NC3CCCC3)c2=O)CC1 | -17.34%
70 | Cc1ccc(C(=O)Nc2nnc(CC(C)C)s2)c(-n2cnnn2)c1C | 125.4%
71 | CN(CC(N)=O)C(=O)CCCn1ccc2cc(Cl)ccc21 | -3.904%
72 | CC(=O)NCC(=O)N1Cc2cnc(CC(C)C)nc2C1 | 15.63%
73 | Cc1ccc(NC2CCN(C(=O)c3ccnc(N(C)C)c3)CC2)nn1 | 106.8%
74 | Cc1ccc(Cl)c(NC(=O)c2cccc(CN3CC[C@H](O)C3)c2)c1 | 25.72%
75 | O=C(NCC1(O)CCSCC1)c1nccc2ccccc12 | -4.929%
76 | CCN(CC(=O)N(C)C)C(=O)C(C)(C)c1ccc2c(c1)OCCO2 | -3.526%
77 | Cl.O=S(=O)(N1CCCCC1)N1CCc2nc(C3CCNCC3)ncc2C1 | -9.776%
78 | CNS(=O)(=O)c1cccc(CNc2nccc(C(F)(F)F)n2)c1 | -7.88%

Row | Structure (SMILES) | Percent Effect
79 | CCCN1CCCN(C(=O)c2ccc(Oc3cccnc3)cc2)CC1 | 1.766%
80 | COc1ccc(/C=C/CN2C[C@H]3CC[C@@H]2CN(S(=O)(=O)N(C)C)C3)cc1 | 13.82%
81 | CN(C)c1ccc(C(=O)NCC2(c3ccccc3)CCOCC2)cc1 | 9.489%
82 | CC(C)CN(Cc1ccc(C(F)(F)F)nc1)Cc1cnn(C)c1 | -7.949%
83 | CN(Cc1nccs1)C1CCN(c2cccc(-c3cscn3)c2)CC1 | -5.707%
84 | Cc1ccc(C(NC(=O)[C@H]2CC[C@@H](O)CC2)c2cccnc2)cc1C (some centres not stated) | -7.536%
85 | CC(C)N(CC(N)=O)Cc1cccc(C(F)(F)F)c1 | -6.914%
86 | CC(C)Cc1ncc2c(n1)CN(c1cc(N3CCCC3)nc(N)n1)C2 | -10.3%
87 | COc1cc(CNCCNC(=O)c2ccc(O)cc2)ccc1SC | -8.251%
88 | OCCN1CCC(CNCc2ccc(N3CCCCC3)cc2)CC1 | -10.73%
89 | c1cnc2nc(N3CCc4c(ncn4C4CC4)C3)ccc2n1 | 1.111%
90 | Clc1cccc(-c2noc(CCN3CCN(c4ccncc4)CC3)n2)c1 | 4.288%
91 | Cc1ccc(CN2Cc3ccnn3CC(C(=O)NCC3CC3)C2)o1.O=C(O)C(F)(F)F.O=C(O)C(F)(F)F (configuration not stated) | 99%
92 | CS(=O)(=O)c1cnc(N2CCCC2)nc1C1CCN(C(=O)C2CC2)CC1 | 114.1%
93 | Cc1cc(C(=O)NC2CCN(c3ncccc3C#N)CC2)no1 | -13.19%
94 | CNc1nc(C)c(C(=O)N2CCCCC2CCc2ccccc2)s1 (configuration not stated) | -0.1409%
95 | COc1ccc2c(c1)C1(CCN(Cc3nccs3)CC1)N(C)CC2.O=C(O)C(F)(F)F.O=C(O)C(F)(F)F | 6.008%
96 | CCOC(=O)c1nc(CN2CCC(NC(=O)C(C)C)CC2)cs1 | -9.152%
97 | CC(C(=O)N(C)C)N1CCc2onc(-c3cccc(F)c3)c2C1 (configuration not stated) | -12.34%
98 | COc1ccc2c(ccn2CC(=O)Nc2n[nH]c(CC(C)C)n2)c1 | 220.2%
99 | Cc1ccc2nc(CN(Cc3ccc(C)o3)C(C)C)cc(=O)n2c1 | -6.244%
100 | CC(CCN1CCC(n2cc(CCO)nn2)CC1)c1ccccc1 (configuration not stated) | 92.59%
101 | CN1CC(C(=O)NCCc2ccc3c(c2)OCCO3)CC1=O (configuration not stated) | 92.09%
102 | Cn1ccc(C(=O)N2CCN(c3cc(C#N)ccn3)CC2)cc1=O | 6.84%
